Laboratory results from PubChem BioAssay (NCATS).
Inconclusive results are not listed. Where a call stands in place of a potency, no number is given. The source made the active and inactive calls. Calls come from the whole dose curve; as a rule, active = well fitted curve in the direction sought with a large enough effect; inconclusive = small, poorly fitted or top-dose-only effect, or another doubt; inactive = no such curve, though single readings can be large; an effect the other way counts as inactive or inconclusive.

What follows are compounds tested against Aldehyde dehydrogenase, mitochondrial (Homo sapiens) (UniProt P05091) (assay: qHTS for Inhibitors of the Aldehyde Dehydrogenase Family (ALDH2) Primary screen (AID 2061308; note: nearly all actives have a fitted effect of over 55% in size)). Conditions: ALDH2 enzyme inhibition qHTS, 1536-well; series mostly up to 56 µM.

Structure (SMILES)	Potency
O=C(CNC(=O)c1cccc(Cl)c1)OC(C(=O)Nc1cc(C(F)(F)F)ccc1Cl)c1ccccc1 (stereo not given)	inactive
C=C(C)C(=O)O[C@H]1C[C@@](C)(O)C2(O)CCC(C)(/C=C3/OC(=O)C(COC)=C31)O2 (stereo not given in full)	inactive
Cc1ccc(S(=O)(=O)Nc2cnccc2C(=O)Nc2nc(C3CCC3)cs2)cc1	inactive
Cc1cc(N[S+](=O)([O-])c2cc3c(cc2Cl)CCC(=O)N3)ccc1Cl	inactive
Cc1nc(NCc2ccccc2)c2nc(-c3ccccc3)n(CCCN3CCOCC3)c2n1	inactive
O=S(=O)(Nc1cccc2cccnc12)c1ccc(Br)s1	inactive
CCOC(=O)C1CCN(C(=O)CNC(=O)Nc2ccccc2Cl)CC1	inactive
O=C1CCCC2=C1C1(CCSC1)N=C(Nc1nc3ccccc3o1)N2 (stereo not given)	inactive
C#CCOc1ccc(-c2nnc3n2N=C(c2ccc(OC)c(OCC(C)=O)c2)CS3)cc1	inactive
O=C(Nc1nc(-c2ccccc2)cs1)c1ccncc1NS(=O)(=O)c1ccc2c(c1)CCC2	inactive
C#CCOc1cc(C2=Nn3c(nnc3-c3ccc(OCC(C)=O)cc3)SC2)ccc1OC	inactive
C=C(C)C(=O)O[C@H]1[C@H]2C(=C)C(=O)O[C@@H]2C[C@@H](C)[C@@H]2O[C@@H]2C(=O)[C@](C)(O)[C@@H]1OC(C)=O	inactive
Fc1cccc(-c2ccc(Nc3nc(-c4ccncc4)nc4ccccc34)cc2F)c1	inactive
COc1cccc(N2C(=O)c3ccccc3C2=O)c1	inactive
Cc1ccc(Cn2ncc3c4sc(C)cc4n(C)c3c2=O)cc1	inactive
CC1CCC2C(C)(C)C(O)CCC2(C)C12Cc1c(O)cc3c(c1O2)C(N)=NC3 (stereo not given)	inactive
COc1ccc(C2Nc3ccccc3C(=O)N2CCO)cc1COc1c(C)cc(NC(C)=O)cc1C (stereo not given)	inactive
Cc1nc(Nc2ccccc2)c2nc(-c3ccccc3)n(CCCN3CCCCC3C)c2n1 (stereo not given)	inactive
Cn1nnnc1Sc1ncnc2scc(-c3cc4ccccc4o3)c12	inactive
C=C1C(=O)OC2CC3(C)C(CC12)C(C)=CC(O)C3OC(C)=O (stereo not given)	inactive

Structure (SMILES)	Potency
O=C1CCCC2=C1C(c1[nH]ncc1Cl)N=C(Nc1ccccn1)N2 (stereo not given)	inactive
O=c1c2ccccc2nc2sc(Nc3cccc(-c4ccncc4)c3)nn12	inactive
CCc1ccc2oc(=O)cc(CN3CCN(c4ccccc4F)CC3)c2c1	inactive
O=C(O)Cc1cc(F)c(S(=O)(=O)N2CCN(S(=O)(=O)c3ccc4c(c3)OCCO4)CC2)cc1F	inactive
Cn1c(=O)c2c(nc(CN3CCN(C(=O)C4CC4)CC3)n2Cc2cccc(F)c2)n(C)c1=O	inactive
O=C1CCCC2=C1C1(CCCC1)N=C(Nc1nc3ccccc3o1)N2	inactive
COC(=O)C1=CC[C@H](c2ccc(C)cc2)N(S(=O)(=O)c2ccc(C)cc2)[C@@H]1c1ccc(C(C)(C)C)cc1	inactive
Cc1cc(C)nc(NC(=S)N2CCN(c3ncc(Cl)cc3Cl)CC2)c1	inactive
CCOC(=O)CC(=O)Nc1ncnc2c1C(c1ccccc1)c1c(ccc3ccccc13)O2 (stereo not given)	inactive
O=C(c1ccc2c(c1)ncn2-c1ccccc1)N1CCCCC1	inactive
c1csc(CCNc2ncnc3ccc(-c4ccc5c(c4)OCO5)cc23)c1	inactive
O=C(OCC#CCSc1nnc(-c2cccc3ccccc23)o1)c1ccc(F)cc1F	inactive
COc1ccc(S(=O)(=O)N2CCN(S(=O)(=O)c3c(F)cccc3F)CC2)cc1	inactive
Cc1cc2c(s1)c1cnn(Cc3cc(F)ccc3F)c(=O)c1n2C	inactive
CCc1nn2c(=O)cc(NC3CNC3)nc2s1	inactive
CCS(=O)(=O)N1CCC(C(=O)Nc2ccc(S(=O)(=O)Nc3nccs3)cc2)CC1	inactive
Cc1cc2c(s1)c1cnn(Cc3ccc(C)c(F)c3)c(=O)c1n2C	inactive
O=C1NC(=O)/C(=C/c2ccco2)N1	inactive
COc1ccc2c(c1)N1C(=O)C[C@@]34C=CC[N@+]5([O-])CC[C@H]2[C@H](CC3)[C@@]145	inactive
Cc1ccnc(NC(=S)N2CCC(Nc3cccc(C(F)(F)F)c3)CC2)c1	inactive

The compounds below were run against Retinaldehyde dehydrogenase 3 (Homo sapiens) (UniProt P47895) (assay: qHTS for Inhibitors of the Aldehyde Dehydrogenase Family (ALDH1A3) Primary screen (AID 2061315)). Conditions: ALDH inhibition qHTS; series mostly up to 56 µM.

Structure (SMILES)	Potency
O=C(CNC(=O)c1cccc(Cl)c1)OC(C(=O)Nc1cc(C(F)(F)F)ccc1Cl)c1ccccc1 (stereo not given)	inactive
C=C(C)C(=O)O[C@H]1C[C@@](C)(O)C2(O)CCC(C)(/C=C3/OC(=O)C(COC)=C31)O2 (stereo not given in full)	inactive
Cc1ccc(S(=O)(=O)Nc2cnccc2C(=O)Nc2nc(C3CCC3)cs2)cc1	inactive
Cc1cc(N[S+](=O)([O-])c2cc3c(cc2Cl)CCC(=O)N3)ccc1Cl	inactive
Cc1nc(NCc2ccccc2)c2nc(-c3ccccc3)n(CCCN3CCOCC3)c2n1	inactive
O=S(=O)(Nc1cccc2cccnc12)c1ccc(Br)s1	inactive
CCOC(=O)C1CCN(C(=O)CNC(=O)Nc2ccccc2Cl)CC1	inactive
O=C1CCCC2=C1C1(CCSC1)N=C(Nc1nc3ccccc3o1)N2 (stereo not given)	inactive
C#CCOc1ccc(-c2nnc3n2N=C(c2ccc(OC)c(OCC(C)=O)c2)CS3)cc1	inactive
O=C(Nc1nc(-c2ccccc2)cs1)c1ccncc1NS(=O)(=O)c1ccc2c(c1)CCC2	inactive
C#CCOc1cc(C2=Nn3c(nnc3-c3ccc(OCC(C)=O)cc3)SC2)ccc1OC	inactive
C=C(C)C(=O)O[C@H]1[C@H]2C(=C)C(=O)O[C@@H]2C[C@@H](C)[C@@H]2O[C@@H]2C(=O)[C@](C)(O)[C@@H]1OC(C)=O	inactive
Fc1cccc(-c2ccc(Nc3nc(-c4ccncc4)nc4ccccc34)cc2F)c1	inactive
COc1cccc(N2C(=O)c3ccccc3C2=O)c1	inactive
Cc1ccc(Cn2ncc3c4sc(C)cc4n(C)c3c2=O)cc1	inactive
CC1CCC2C(C)(C)C(O)CCC2(C)C12Cc1c(O)cc3c(c1O2)C(N)=NC3 (stereo not given)	inactive
COc1ccc(C2Nc3ccccc3C(=O)N2CCO)cc1COc1c(C)cc(NC(C)=O)cc1C (stereo not given)	inactive
Cc1nc(Nc2ccccc2)c2nc(-c3ccccc3)n(CCCN3CCCCC3C)c2n1 (stereo not given)	inactive
Cn1nnnc1Sc1ncnc2scc(-c3cc4ccccc4o3)c12	inactive
C=C1C(=O)OC2CC3(C)C(CC12)C(C)=CC(O)C3OC(C)=O (stereo not given)	inactive

Structure (SMILES)	Potency
O=C1CCCC2=C1C(c1[nH]ncc1Cl)N=C(Nc1ccccn1)N2 (stereo not given)	inactive
O=c1c2ccccc2nc2sc(Nc3cccc(-c4ccncc4)c3)nn12	inactive
CCc1ccc2oc(=O)cc(CN3CCN(c4ccccc4F)CC3)c2c1	inactive
O=C(O)Cc1cc(F)c(S(=O)(=O)N2CCN(S(=O)(=O)c3ccc4c(c3)OCCO4)CC2)cc1F	inactive
Cn1c(=O)c2c(nc(CN3CCN(C(=O)C4CC4)CC3)n2Cc2cccc(F)c2)n(C)c1=O	inactive
O=C1CCCC2=C1C1(CCCC1)N=C(Nc1nc3ccccc3o1)N2	inactive
COC(=O)C1=CC[C@H](c2ccc(C)cc2)N(S(=O)(=O)c2ccc(C)cc2)[C@@H]1c1ccc(C(C)(C)C)cc1	inactive
Cc1cc(C)nc(NC(=S)N2CCN(c3ncc(Cl)cc3Cl)CC2)c1	inactive
CCOC(=O)CC(=O)Nc1ncnc2c1C(c1ccccc1)c1c(ccc3ccccc13)O2 (stereo not given)	inactive
O=C(c1ccc2c(c1)ncn2-c1ccccc1)N1CCCCC1	inactive
c1csc(CCNc2ncnc3ccc(-c4ccc5c(c4)OCO5)cc23)c1	inactive
O=C(OCC#CCSc1nnc(-c2cccc3ccccc23)o1)c1ccc(F)cc1F	inactive
COc1ccc(S(=O)(=O)N2CCN(S(=O)(=O)c3c(F)cccc3F)CC2)cc1	inactive
Cc1cc2c(s1)c1cnn(Cc3cc(F)ccc3F)c(=O)c1n2C	inactive
CCc1nn2c(=O)cc(NC3CNC3)nc2s1	inactive
CCS(=O)(=O)N1CCC(C(=O)Nc2ccc(S(=O)(=O)Nc3nccs3)cc2)CC1	inactive
Cc1cc2c(s1)c1cnn(Cc3ccc(C)c(F)c3)c(=O)c1n2C	inactive
O=C1NC(=O)/C(=C/c2ccco2)N1	inactive
COc1ccc2c(c1)N1C(=O)C[C@@]34C=CC[N@+]5([O-])CC[C@H]2[C@H](CC3)[C@@]145	inactive
Cc1ccnc(NC(=S)N2CCC(Nc3cccc(C(F)(F)F)c3)CC2)c1	inactive
